In the library only some 18% were active in any assay of this set; here they are far more common.
CtBP-E1A inh – blocks the CtBP interaction with E1A; AlphaScreen GST-E1A/His-CtBP binding, 1536-well; stronger effect = lower value; activity change, % (concentration not given with the values); hit rate 0.49% among 340,000; in the data active = activity change below about -65%; inconclusive = mostly about -30% to -63%
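Steps: dispense buffer (Tris pH 8.0, NaCl 300 mM, TCEP 1 mM, BSA, Tween 20); add 5X protein mix (GST-E1A, His-CtBP, 125 nM each); pin 23 nL compound; 2 h at 37 °C, dark; add 5X beads (50 ug/mL); 1 h; read.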
Six1-Eya2 inh – Six1/Eya2 interaction inhibition | hit rate 0.56% among 360,000 | AlphaScreen GST-Six1/His-Eya2 binding, biochemical; stronger effect = lower value | activity change, % (concentration not given with the values); in the data active = activity change below about -65%; inconclusive = mostly about -30% to -63%
Target sequence (O00167 whole entry, looked up): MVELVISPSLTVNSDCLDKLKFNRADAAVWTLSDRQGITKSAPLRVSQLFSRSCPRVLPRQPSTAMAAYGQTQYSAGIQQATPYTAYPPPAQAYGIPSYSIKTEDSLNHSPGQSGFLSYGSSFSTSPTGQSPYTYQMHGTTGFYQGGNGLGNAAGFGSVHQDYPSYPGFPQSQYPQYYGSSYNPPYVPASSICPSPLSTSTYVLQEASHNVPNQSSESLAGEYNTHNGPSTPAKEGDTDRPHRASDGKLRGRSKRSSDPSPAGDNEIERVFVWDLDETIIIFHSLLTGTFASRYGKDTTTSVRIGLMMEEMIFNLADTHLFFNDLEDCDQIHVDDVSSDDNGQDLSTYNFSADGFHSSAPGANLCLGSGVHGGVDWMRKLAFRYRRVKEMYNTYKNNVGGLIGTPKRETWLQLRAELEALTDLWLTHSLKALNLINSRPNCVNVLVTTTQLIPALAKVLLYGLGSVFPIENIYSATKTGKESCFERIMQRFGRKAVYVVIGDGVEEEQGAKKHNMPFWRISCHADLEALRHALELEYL
Target sequence (Q15475 whole entry, looked up): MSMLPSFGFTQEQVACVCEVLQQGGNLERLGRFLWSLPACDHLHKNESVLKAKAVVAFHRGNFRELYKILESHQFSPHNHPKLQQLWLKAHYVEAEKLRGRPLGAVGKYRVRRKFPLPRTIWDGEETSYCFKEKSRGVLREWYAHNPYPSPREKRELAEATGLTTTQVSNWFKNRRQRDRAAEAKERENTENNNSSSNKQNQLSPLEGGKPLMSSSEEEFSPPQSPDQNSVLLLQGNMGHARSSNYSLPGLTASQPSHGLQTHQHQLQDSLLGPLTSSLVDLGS
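Homogeneous AlphaScreen proximity assay pairing GST-Six1 with His-tagged Eya2 (added as 5X mix: 250 nM and 500 nM) in 50 mM Tris pH 8.0, 300 mM NaCl, 1 mM TCEP. Glutathione donor and nickel acceptor beads; 1 h, 37 °C, dark.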
TDP1 cell CPT – growth inhibition of DT40 Tdp1-/-;hTDP1 cells with camptothecin (screen for TDP1 inhibitors); chicken DT40 Tdp1-/-;hTDP1 cells + 20 nM CPT, ATP luminescence, 48 h; Potency, µM (top dose mostly 46.2 µM), for inactives: at the highest dose activity change, negative = growth inhibition, usual class: inhibitors; hit rate 12% among 420,000; AID 686979; also: potency is read from the fitted curve at half-maximal effect; nearly all actives have a fitted effect of over 55% in size
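Chicken DT40 Tdp1-/- cells stably complemented with human TDP1 were seeded at 400 cells/well in medium containing 20 nM camptothecin, exposed to pin-transferred compounds, and grown at 37 °C for at least 48 hr. Viability was read as ATP luminescence.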
TDP1 block – inhibitors of human tyrosyl-DNA phosphodiesterase TDP1; Q9NUW8; recombinant TDP1, AlphaScreen DNA substrate cleavage; Potency, µM (titrated, usually from 130 µM), for inactives: at the highest dose activity change, negative = inhibition, hits mostly inhibitors; hit rate 0.28% among 350,000; AID 485290; also: potency is read from the fitted curve at half-maximal effect; nearly all actives have a fitted effect of over 40% in size
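Enzyme-compound mixtures sat 15 min at room temperature, followed by a 5 min reaction with 15 nM final substrate and 10 min with AlphaScreen beads. Recombinant human Tdp1 was used at 1 nM final.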
TDP1 cell noCPT – qHTS for Inhibitors of human tyrosyl-DNA phosphodiesterase 1 (TDP1): qHTS in cells in absence of CPT; DT40 Tdp1-/- hTDP1 cells, no CPT, ATP luminescence, 48 h; AID 686978, 2013; Potency, µM (series often up to 46.2 µM), for inactives: top-dose activity change, negative = growth inhibition, actives largely listed as inhibitors; hit rate 15% among 420,000; also: potency is read from the fitted curve at half-maximal effect; nearly all actives have a fitted effect of over 55% in size
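Growth kinetics read by CellTiter-Glo luminescence after ≥48 hr at 37 °C. Cells: DT40 Tdp1-/- stably carrying human TDP1, 400 per well, compound exposure in the absence of CPT (DMSO vehicle).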
IL1B secr inh – inhibitors of inflammasome signaling (IL-1 beta secretion); THP-1 LPS/ATP IL-1B secretion, AlphaLISA, 16 h; stronger effect = lower value; activity change, % at 57.5 µM; hit rate 4.7% among 360,000; AID 743279; in the data active = activity change below about -50%; inconclusive = mostly about -30% to -49%
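THP-1 cells pretreated 1 hr with compounds (up to 57.5 uM final), then stimulated with LPS (250 ng/mL final) plus ATP (1.25 mM final); secreted IL-1B measured by AlphaLISA after 16 hr, decreased signal indicating inhibition.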
* hit, by the source's call; ? = inconclusive; nt = no result given; ! = a repeat was not active; [ ] = remark or other dose. Unless noted, calls follow the shape of the dose curve; as a rule, active = well fitted curve in the direction sought with a large enough effect; inconclusive = small, poorly fitted or top-dose-only effect, or another doubt; inactive = no such curve, though single readings can be large; an effect the other way counts as inactive or inconclusive. % is scaled to controls: 0 for no effect and ±100 for the full control effect.

SMILES	CtBP-E1A inh	Six1-Eya2 inh	TDP1 cell CPT	TDP1 block	TDP1 cell noCPT	IL1B secr inh
COc1cccc(-c2nn(-c3ccccc3)cc2CN(C)Cc2ccon2)c1	nt	25.8	-29.9%	0.0%	11.2µM*	-14.5
O=C(NN1CCN(Cc2ccccc2Cl)CC1)c1ccc(Cl)cc1	-0.3	3.4	?	4.2%	11.6µM*	6.8
CC(=O)Oc1ccc2c(C)c(CC(=O)N3CCN(C(=O)C4COc5ccccc5O4)CC3)c(=O)oc2c1C (configuration not stated)	-7.2	-0.4	?	2.3%	-28.9%	-24.8
O=C(COCc1cc(-c2ccc3c(c2)OCO3)on1)N1CCN(c2cccc(C(F)(F)F)c2)CC1	-10.7	-2.0	13µM*	0.5%	23.1µM*!	-9.6
COc1ccc(C2C(=O)c3ccccc3C2=O)cc1OC	-2.2	-7.6	?	-5.3%	-9.1%	5.3
COc1cc(C)c2sc3ccccc3c(=O)c2c1NCCN(C)C	-25.8	-74.9*	6.51µM*	nt	5.8µM*	nt
Cc1cc(/C=C2/C(=N)N3C(=NC2=O)SN=C3S(C)(=O)=O)c(C)n1-c1ccccc1F	3.9	-7.8	19.7%	8.6%	-19.6%	37.2
Cc1ncoc1C(=O)N1CCCC(CCC(=O)NCc2ccccc2F)C1 (configuration not stated)	0.0	1.9	?	-6.1%	20.6µM*	12.1
C=CCN(CC=C)S(=O)(=O)c1ccc(C(=O)Nc2nnc(CSC)o2)cc1	nt	-6.1	?	7.5%	?	34.5
C[C@@H]1CC[C@]2(O[C@@H](CCO)C[C@@H](O)[C@@H]2O)O1	-4.8	9.0	-18.7%	3.5%	-3.3%	23.4
O=[N+]([O-])c1ccc(S(=O)(=O)Nc2ccc(S(=O)(=O)N3CCCC3)cc2)cc1	3.0	-5.9	-21.8%	nt	-9.1%	22.2
COc1ccc(Oc2ccc(/C=N/NC(=O)c3cccnc3)cc2[N+](=O)[O-])cc1	-10.0	-18.9	?	5.4%	20.6µM*	?
O=S(=O)(Nc1cc(C(F)(F)F)ccc1N1CCOCC1)c1ccccc1	nt	1.9	-29.7%	-2.9%	-12.5%	5.1
COc1cccc(CNC(=O)CNS(=O)(=O)c2ccc3nc(C)sc3c2)c1	nt	nt	?	2.5%	14.6µM*	nt
CCCc1ccc(C(=O)NNc2cc(Cl)ccc2Cl)cc1	10.2	14.8	?	0.0%	23.1µM*	?
Cc1cc(C)cc(N(CC(=O)NCCSc2ccccn2)S(=O)(=O)c2ccccc2)c1	5.5	2.9	?	3.1%	25.9µM*	-11.8
O=c1c(-c2ccc(F)cc2)nc2cnc(Nc3ccccc3)nc2n1C1CC1	nt	nt	1.6%	nt	-4.3%	nt
CCC(=O)Oc1c(C(=O)CC)cc2c(C)cc(=O)oc2c1C	7.8	6.4	?	0.0%	?	-64.6*
O=C(NC1CC1)c1cccc(NC(=O)C2CC2)c1	-2.8	-0.6	-3.0%	nt	-10.6%	-3.9
CCOC(=O)c1sc(NC(=O)CSc2nc3cccnc3n2C)nc1C	3.2	0.1	5.1%	nt	-14.0%	36.2
C=CCn1c(SCn2nnc3ccccc3c2=O)nc2scc(-c3cccs3)c2c1=O	-5.7	-9.4	8.9%	-1.0%	-1.3%	-6.2
COc1ccc(C)cc1NC(=O)CN1CCN(c2ccccn2)CC1	-1.4	-3.2	-16.8%	nt	?	12.9
COc1cc(SC)ccc1C(=O)NCCOc1ccc(F)cc1	4.9	-2.7	?	2.2%	16.4µM*	-6.5
COc1ccc(C[C@H]2CN3C(=NC[C@@H]3C(C)C)N2CCNC(=O)CCC2CCCCC2)cc1	-0.8	0.4	8.2µM*	1.3%	7.31µM*	-55.6*
Cc1cccc(C(=O)N/N=C2\CS(=O)(=O)N(C)c3ccsc32)c1	-5.7	0.4	20.6µM*	6.8%	13µM*	22.2
SMILES	CtBP-E1A inh	Six1-Eya2 inh	TDP1 cell CPT	TDP1 block	TDP1 cell noCPT	IL1B secr inh
Cc1cc(C)cc(N(CC(=O)Nc2ccccc2-c2ccccc2)S(=O)(=O)c2ccccc2)c1	7.6	11.1	-27.6%	-3.0%	?	11.1
CCN(CC)S(=O)(=O)c1ccc(-c2cn3cc(Cl)ccc3n2)cc1	6.9	-3.0	?	nt	18.4µM*	2.1
Cc1ccc(CSc2nnc(-c3cccc(S(=O)(=O)N4CCOCC4)c3)n2C2CCCC2)cc1	2.0	5.4	14.6µM*	-0.6%	11.6µM*	-55.2*
NC(=O)CCC(C(=O)O)N1C(=O)C2C3CCC(C3)C2C1=O (configuration not stated)	1.0	0.5	-1.8%	nt	-0.4%	7.7
CCCN(CCC)c1ccc(/C=C/c2ccc3cc(OCC)ccc3n2)cc1	11.2	7.7	?	-1.4%	23.1µM*	3.4
COc1cccc(NC(=O)CCc2nnc3ccc(N4CCN(c5cccc(OC)c5)CC4)nn23)c1	-8.6	-9.3	?	2.2%	?	33.3
CCOC(=O)c1sc2nc(CC(=O)OC)nc(NCc3ccc(F)cc3)c2c1C	1.5	4.6	18.4µM*	0.0%	16.4µM*	-5.1
NC(=O)CCN(C1CCCCC1)S(=O)(=O)c1cccc2nsnc12	4.4	4.1	7.3%	-7.1%	-2.1%	1.3
O=C(NCc1nc(-c2ccccc2)no1)Nc1ccc(F)cc1	4.6	3.1	1.4%	3.7%	-12.0%	-10.0
CCC(NC(=O)c1[nH]c(C)c(C(C)=O)c1C)c1ccc(Br)cc1 (configuration not stated)	-3.0	-3.2	?	7.4%	14.6µM*	?
COc1cc(C2C3=C(COC3=O)Oc3cc4c(cc32)OCO4)cc(OC)c1OC(C)=O (configuration not stated)	7.9	23.3	0.651µM*	nt	0.651µM*	19.3
O=C(CN1CCCC1c1cccs1)Nc1cccc(S(=O)(=O)N2CCCC2)c1 (configuration not stated)	-2.3	-5.0	14.6µM*	1.4%	?	10.9
COc1ccc(/C=C2\SC(=S)N(CCC(=O)NC3C=CS(=O)(=O)C3)C2=O)cc1 (configuration not stated)	0.7	4.2	-24.6%	6.6%	5.4%	?
CCCCC[C@@H](C)N1C[C@@H](COCc2ccccc2)Oc2cc(N3CC[C@H](N(C)C)C3)ccc2S1(=O)=O	-5.1	-24.1	?	nt	18.4µM*	-73.1*
O=C(O)c1ccc(NC(=S)N2CCCCC2)cc1	0.6	-5.3	17.5%	2.6%	5.1%	19.9
Cc1cc(C)cc(OCC(=O)N(Cc2ccc(Cl)cc2)CC2CCCO2)c1 (configuration not stated)	nt	nt	?	-12.0%	?	nt
